Measurements published in PubChem BioAssay AID1159580 (chemical genetic matrix, 2015).
About 2,000 (36%) of roughly 5,500 compounds were called active. About 18% were inconclusive and are not listed. Cut-off read from the data, not from the text of the source: active = normalized growth mostly below about 0.91 (no sharp cut-off); inconclusive = no clear call, values can overlap the other calls; inactive = mostly above about 0.92. The list shows a part of the results.

Experiment: chemical genetic growth profiling, strain panel (AID 1159580);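 note: tested at 20 µM; growth read once vehicle control cultures reached saturation at 30 °C; 1 = growth at the plate median or of vehicle wells; lower values mean less growth of the strain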
Settings: growth OD

Measured: normalized growth

CCN(CCO)CCCC(C)Nc1ccnc2cc(Cl)ccc12 (configuration not stated)
inactive: S. cerevisiae deletion strains, locus YJR075W, strain HOC1, hits give low values 1.01 | S. cerevisiae deletion strains, locus YKL009W, strain mrt4, hits give low values 1.03 | S. cerevisiae deletion strains, locus YKL068W, hits give low values 0.998 | S. cerevisiae deletion strains, locus YKL085W, strain MDH1 (second series), hits give low values 1 | S. cerevisiae deletion strains, locus YKL085W, strain MDH1, hits give low values 1 | S. cerevisiae deletion strains, locus YKL160W, strain elf1, hits give low values 0.995 | S. cerevisiae deletion strains, locus YKL190W, strain CNB1, hits give low values 1.02 | S. cerevisiae deletion strains, locus YKR001C, strain vps1, hits give low values 1.03 | S. cerevisiae deletion strains, locus YKR026C, strain gcn3, hits give low values 1 | S. cerevisiae deletion strains, locus YKR091W, strain srl3, hits give low values 1 | S. cerevisiae deletion strains, locus YLL001W, strain dnm1, hits give low values 0.988 | S. cerevisiae deletion strains, locus YLL026W, hits give low values 1.01 | S. cerevisiae deletion strains, locus YLL041C, strain sdh2, hits give low values 1.01 | S. cerevisiae deletion strains, locus YLR027C, strain aat2, hits give low values 1 | S. cerevisiae deletion strains, locus YLR039C, strain RIC1, hits give low values 1.04 | S. cerevisiae deletion strains, locus YLR058C, strain SHM2, hits give low values 1.01 | S. cerevisiae deletion strains, locus YLR102C, strain apc9, hits give low values 1.01 | S. cerevisiae deletion strains, locus YLR113W, strain HOG1, hits give low values 1.03 | S. cerevisiae deletion strains, locus YLR221C, strain rsa3, hits give low values 0.996 | S. cerevisiae deletion strains, locus YLR258W, strain gsy2, hits give low values 0.999 | S. cerevisiae deletion strains, locus YLR262C, strain YPT6 (second series), hits give low values 0.989 | S. cerevisiae deletion strains, locus YLR262C, strain YPT6, hits give low values 1.06 | S. cerevisiae deletion strains, locus YLR268W, strain sec22, hits give low values 1.02 | S. cerevisiae deletion strains, locus YLR320W, strain mms22, hits give low values 0.997 | S. cerevisiae deletion strains, locus YLR330W, strain CHS5, hits give low values 1.01 | S. cerevisiae deletion strains, locus YLR342W, strain FKS1 (second series), hits give low values 1.02 | S. cerevisiae deletion strains, locus YLR342W, strain FKS1, hits give low values 0.997 | S. cerevisiae deletion strains, locus YLR357W, strain rsc2, hits give low values 1.02 | S. cerevisiae deletion strains, locus YLR370C, strain arc18, hits give low values 1 | S. cerevisiae deletion strains, locus YLR371W, strain rom2, hits give low values 1 | S. cerevisiae deletion strains, locus YLR384C, strain iki3, hits give low values 1 | S. cerevisiae deletion strains, locus YLR418C, strain cdc73, hits give low values 1.04 | S. cerevisiae deletion strains, locus YML016C, strain PPZ1, hits give low values 1 | S. cerevisiae deletion strains, locus YML032C, strain rad52, hits give low values 1.05 | S. cerevisiae deletion strains, locus YML120C, strain ndi1, hits give low values 0.999 | S. cerevisiae deletion strains, locus YML124C, strain tub3, hits give low values 1.01 | S. cerevisiae deletion strains, locus YMR058W, strain fet3, hits give low values 1 | S. cerevisiae deletion strains, locus YMR078C, strain ctf18, hits give low values 1.03 | S. cerevisiae deletion strains, locus YMR125W, strain sto1, hits give low values 1 | S. cerevisiae deletion strains, locus YMR129W, hits give low values 1 | S. cerevisiae deletion strains, locus YMR205C, strain PFK2, hits give low values 0.986 | S. cerevisiae deletion strains, locus YMR223W, strain ubp8, hits give low values 1.02 | S. cerevisiae deletion strains, locus YMR231W, strain pep5, hits give low values 0.987 | S. cerevisiae deletion strains, locus YMR263W, strain SAP30, hits give low values 1.01 | S. cerevisiae deletion strains, locus YMR307W, strain GAS1, hits give low values 1.11 | S. cerevisiae deletion strains, locus YNL067W, strain RPL9B, hits give low values 1.01 | S. cerevisiae deletion strains, locus YNL071W, strain lat1, hits give low values 1 | S. cerevisiae deletion strains, locus YNL128W, strain TEP1, hits give low values 1.02 | S. cerevisiae deletion strains, locus YNL153C, strain GIM3, hits give low values 1 | S. cerevisiae deletion strains, locus YNL183C, strain NPR1, hits give low values 0.952 | S. cerevisiae deletion strains, locus YNL209W, strain ssb2, hits give low values 1 | S. cerevisiae deletion strains, locus YNL233W, strain BNI4, hits give low values 1.01 | S. cerevisiae deletion strains, locus YNL248C, strain rpa49, hits give low values 1 | S. cerevisiae deletion strains, locus YNL250W, strain rad50, hits give low values 1.03 | S. cerevisiae deletion strains, locus YNL271C, strain bni1, hits give low values 1.01 | S. cerevisiae deletion strains, locus YNL298W, strain CLA4, hits give low values 1.02 | S. cerevisiae deletion strains, locus YNL307C, strain MCK1, hits give low values 1.01 | S. cerevisiae deletion strains, locus YNL322C, strain KRE1 (second series), hits give low values 1 | S. cerevisiae deletion strains, locus YNL322C, strain KRE1, hits give low values 1.01 | S. cerevisiae deletion strains, locus YNR049C, strain mso1, hits give low values 0.999 | S. cerevisiae deletion strains, locus YNR052C, strain pop2, hits give low values 1.02 | S. cerevisiae deletion strains, locus YOL006C, strain TOP1, hits give low values 1.01 | S. cerevisiae deletion strains, locus YOL012C, strain htz1 0.994 | S. cerevisiae deletion strains, locus YOL147C, strain pex11, hits give low values 1.02 | S. cerevisiae deletion strains, locus YOR001W, strain rrp6, hits give low values 1 | S. cerevisiae deletion strains, locus YOR061W, strain CKA2, hits give low values 1.01 | S. cerevisiae deletion strains, locus YOR069W, strain VPS5, hits give low values 1.01 | S. cerevisiae deletion strains, locus YOR070C, strain gyp1, hits give low values 0.995 | S. cerevisiae deletion strains, locus YOR080W, strain dia2, hits give low values 0.997 | S. cerevisiae deletion strains, locus YOR083W, strain WHI5, hits give low values 0.996 | S. cerevisiae deletion strains, locus YOR106W, strain vam3, hits give low values 1.01 | S. cerevisiae deletion strains, locus YOR136W, strain idh2, hits give low values 1.03 | S. cerevisiae deletion strains, locus YOR144C, strain elg1, hits give low values 1.02 | S. cerevisiae deletion strains, locus YOR184W, strain ser1, hits give low values 1.03 | S. cerevisiae deletion strains, locus YOR231W, strain MKK1, hits give low values 1.02 | S. cerevisiae deletion strains, locus YOR265W, strain rbl2, hits give low values 1.04 | S. cerevisiae deletion strains, locus YOR270C, strain vph1, hits give low values 1.03 | S. cerevisiae deletion strains, locus YOR290C, strain snf2, hits give low values 1.03 | S. cerevisiae deletion strains, locus YOR316C, strain cot1, hits give low values 1.01 | S. cerevisiae deletion strains, locus YPL051W, strain arl3, hits give low values 0.995 | S. cerevisiae deletion strains, locus YPL055C, strain LGE1, hits give low values 1.04 | S. cerevisiae deletion strains, locus YPL078C, strain atp4, hits give low values 1.01 | S. cerevisiae deletion strains, locus YPL106C, strain sse1, hits give low values 0.991 | S. cerevisiae deletion strains, locus YPL240C, strain hsp82, hits give low values 1 | S. cerevisiae deletion strains, locus YPL241C, strain CIN2, hits give low values 1.01 | S. cerevisiae deletion strains, locus YPL256C, strain CLN2, hits give low values 0.966 | S. cerevisiae deletion strains, locus YPR119W, strain clb2, hits give low values 1.01 | S. cerevisiae deletion strains, locus YPR141C, strain kar3, hits give low values 1.02 | S. cerevisiae deletion strains, locus YPR163C, strain tif3, hits give low values 1.01 | S. cerevisiae deletion strains, locus YPR167C, strain met16, hits give low values 1.01 | S. cerevisiae deletion strains, strain wtn01, hits give low values 1.01 | S. cerevisiae strains, strain wild type, hits give low values 1.02
